Test [1] in a line: qHTS assay to test for compound auto fluorescence at 535 nm (green) in HEK293 cells (AID 720680). (In general: qHTS replaces the single test concentration by a dilution series.)
Test [2] in a line: qHTS assay to test for compound auto fluorescence at 460 nm (blue) in HEK293 cell free culture (AID 720681). The gist of the method:
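Test compounds were pinned into cell-free culture medium (DMEM with 10% FBS) and fluorescence was read directly at Ex/Em 405/460 nm. Signals were expressed as fluorescence equivalents of triamterene, with DMSO vehicle as control.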

Test [3] in a line: qHTS assay to test for compound auto fluorescence at 590 nm (red) in HEK293 cell free culture (AID 720683). The procedure, abridged: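 Tox21 10K library compounds were pinned into cell-free DMEM with 10% FBS and fluorescence was read at excitation 540 nm. Activity is expressed as Rose Bengal sodium equivalency.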
Test [4] in a line: qHTS assay to test for compound auto fluorescence at 590 nm (red) in HepG2 cell free culture (AID 720684). The gist of the method:
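Measured in medium alone (MEM containing 10% FBS) following pintool addition of compound; emission at 590 nm with 540 nm excitation, referenced to Rose Bengal sodium.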

The nature of test [5]: qHTS assay to test for compound auto fluorescence at 460 nm (blue) in HepG2 cell free culture (AID 720685). The procedure, abridged: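 Compound (23 nL) or DMSO pinned into cell-free MEM with 10% FBS; blue fluorescence read at 405/460 nm excitation/emission, expressed as auto-fluorescence equivalency to triamterene.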
The nature of test [6]: qHTS assay to test for compound auto fluorescence at 535 nm (green) in HepG2 cell free culture (AID 720686).
A short description of test [7]: qHTS assay to test for compound auto fluorescence at 460 nm (blue) in HepG2 cells (AID 720687). The gist of the method:
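Cells (2,000/well in MEM with 10% FBS) attached overnight at 37 C, then were exposed to compound or DMSO for 1 hr at 37 C, 5% CO2. Fluorescence read at Ex/Em 405/460 nm, expressed as triamterene-equivalent signal.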

Test [8] can be described thus: qHTS assay to identify small molecule antagonists of the glucocorticoid receptor (GR) signaling pathway - cell viability counter screen (AID 720693). Further: nearly all actives have a fitted effect of over 55% in size. Further: potency means the concentration at half of the fitted maximal effect.
Test [9] can be described thus: qHTS assay for identifying genotoxic compounds that show differential cytotoxicity against isogenic chicken DT40 cell lines with known DNA damage response pathways - wild type cell line (AID 743012). Further: nearly all actives have a fitted effect of over 60% in size. Further: potency means the concentration at half of the fitted maximal effect. The gist of the method: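 Wild type DT40, 300 cells/well, ~0.5 h settle at 37 C/5% CO2; compounds in DMSO added by pintool; 40 h at 37 C/5% CO2; CellTiter-Glo, 30 min RT; luminescence.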

Test [10] is described as follows: qHTS assay for identifying genotoxic compounds that show differential cytotoxicity against isogenic chicken DT40 cell lines with known DNA damage response pathways - Rev3 mutant cell line (AID 743014). Further: nearly all actives have a fitted effect of over 55% in size. Further: potency means the concentration at half of the fitted maximal effect.
Test [11] is described as follows: qHTS assay for identifying genotoxic compounds that show differential cytotoxicity against isogenic chicken DT40 cell lines with known DNA damage response pathways - Rad54/Ku70 mutant cell line (AID 743015). Further: nearly all actives have a fitted effect of over 60% in size.
Test [12] can be described thus: qHTS assay to identify small molecule antagonists of the androgen receptor (AR) signaling pathway - cell viability counter screen (AID 743033; further: nearly all actives have a fitted effect of over 45% in size; further: potency means the concentration at half of the fitted maximal effect).
Test [13] in a line: qHTS assay to identify small molecule antagonists of the androgen receptor (AR) signaling pathway using the MDA cell line - cell viability counter screen (AID 743041; further: nearly all actives have a fitted effect of over 45% in size). The procedure, abridged: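 Viability counter screen run alongside the AR antagonist reporter: cells seeded 5 h before compound, R1881 added, 16 h incubation at 37C without CO2, fluorescent CellTiter-Fluor signal quantified.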

Test [14] has as its target Glucocorticoid receptor (Homo sapiens) (UniProt P04150). In words: qHTS assay to identify small molecule agonists of the glucocorticoid receptor (GR) signaling pathway (AID 720691; active means well fitted activation curve with a large enough effect in the signal ratio in the repeat runs, not every such curve was filed as active; the % refers to the signal ratio). To be noted: GR-bla HeLa, beta-lactamase reporter ratio, 18 h; activation: at 62.4 µM (top of the series) unless noted. The gist of the method: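 Fluorescence intensity from LiveBLAzer B/G FRET substrate (2 h, room temperature) reports beta-lactamase expression driven by the glucocorticoid response element in GR-bla HeLa cells after 18 h compound exposure at 37 C.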

Test [15] shares this target. In words: qHTS assay to identify small molecule antagonists of the glucocorticoid receptor (GR) signaling pathway (AID 720692; active means well fitted inhibition curve with a large enough effect in the signal ratio in the repeat runs, not every such curve was filed as active; the % refers to the signal ratio; further: potency means the concentration at half of the fitted maximal effect). The gist of the method:
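HeLa GR-bla cells; cmpd + dex 5 nM final, 18 h 37 C; LiveBLAzer B/G FRET substrate 2 h RT; fluorescence intensity read. Antagonist mode, qHTS.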

Test [16] has as its target Androgen receptor (Homo sapiens) (UniProt P10275). In words: qHTS assay to identify small molecule agonists of the androgen receptor (AR) signaling pathway (AID 743036; active means well fitted activation curve with a large enough effect in the signal ratio in the repeat runs, with a control signal flat, not every such curve was filed as active; the % refers to the signal ratio). The gist of the method:
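HEK293 cells stably carrying a UAS-driven beta-lactamase reporter (GeneBLAzer AR-UAS-bla-GripTite) were plated at 2,000 cells/well, rested 4 h at 37C, then exposed to compounds in DMSO for 16 h. LiveBLAzer B/G FRET substrate was added for 2 h at room temperature; fluorescence read.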

Test [17] shares this target. Nature of the test: qHTS assay to identify small molecule agonists of the androgen receptor (AR) signaling pathway using the MDA cell line (AID 743040; further: nearly all actives have a fitted effect of over 20% in size). The gist of the method: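 Luminescence from ONE-Glo, read after 30 min at room temperature, reflects MMTV-driven luciferase in MDA-kb2 cells (AR- and GR-responsive). Treatment lasted 16 h at 37C, 0% CO2.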
For test [18] the target is unchanged. Nature of the test: qHTS assay to identify small molecule antagonists of the androgen receptor (AR) signaling pathway using the MDA cell line (AID 743042; further: nearly all actives have a fitted effect of over 55% in size). The gist of the method:
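MDA-kb2 cells (human breast carcinoma, stably carrying an MMTV-luciferase reporter responsive to AR and GR) were plated at 3,000 cells/well and preincubated 5 hr at 37C, then given compound plus R1881 agonist for 16 h. ONE-Glo luminescence was read.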

Molecules are shown by their SMILES. Values joined by “and” are separate entries in the source; they are usually repeats but may differ in a detail not shown here. Equal values may be shown once. Results filed as inconclusive are left out. Active and inactive are the calls of the source. Unless noted, the call rests on the fitted dose curve; in most records, active means well fitted curve in the direction sought with a large enough effect in the repeat runs; inconclusive means weak or mixed curves; inactive means no such curve, though single readings can be large; an effect the other way counts as inactive or inconclusive.

Chain of Glucocorticoid receptor (Homo sapiens) (P04150 whole entry, looked up): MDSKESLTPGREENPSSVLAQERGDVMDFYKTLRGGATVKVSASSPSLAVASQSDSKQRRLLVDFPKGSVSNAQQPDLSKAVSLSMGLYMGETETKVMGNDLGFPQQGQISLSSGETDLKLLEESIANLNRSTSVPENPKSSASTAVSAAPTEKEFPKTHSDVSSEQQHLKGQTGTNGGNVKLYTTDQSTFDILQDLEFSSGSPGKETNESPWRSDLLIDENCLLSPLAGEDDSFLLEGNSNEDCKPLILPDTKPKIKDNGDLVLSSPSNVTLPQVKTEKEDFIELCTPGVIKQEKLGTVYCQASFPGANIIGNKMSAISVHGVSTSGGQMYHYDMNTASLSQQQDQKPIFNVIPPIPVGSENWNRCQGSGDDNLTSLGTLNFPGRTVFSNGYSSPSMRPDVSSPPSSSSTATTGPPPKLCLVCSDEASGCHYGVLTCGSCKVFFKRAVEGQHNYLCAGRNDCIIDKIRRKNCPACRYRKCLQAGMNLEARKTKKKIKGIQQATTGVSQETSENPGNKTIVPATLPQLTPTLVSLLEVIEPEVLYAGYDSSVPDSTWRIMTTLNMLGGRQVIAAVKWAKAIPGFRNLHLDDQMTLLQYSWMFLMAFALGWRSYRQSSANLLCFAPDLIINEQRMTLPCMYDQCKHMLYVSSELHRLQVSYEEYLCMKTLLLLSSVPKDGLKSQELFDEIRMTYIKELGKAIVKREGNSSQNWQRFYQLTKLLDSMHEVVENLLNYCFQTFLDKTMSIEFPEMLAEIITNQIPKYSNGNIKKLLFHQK
Chain of Androgen receptor (Homo sapiens) (P10275 whole entry, looked up): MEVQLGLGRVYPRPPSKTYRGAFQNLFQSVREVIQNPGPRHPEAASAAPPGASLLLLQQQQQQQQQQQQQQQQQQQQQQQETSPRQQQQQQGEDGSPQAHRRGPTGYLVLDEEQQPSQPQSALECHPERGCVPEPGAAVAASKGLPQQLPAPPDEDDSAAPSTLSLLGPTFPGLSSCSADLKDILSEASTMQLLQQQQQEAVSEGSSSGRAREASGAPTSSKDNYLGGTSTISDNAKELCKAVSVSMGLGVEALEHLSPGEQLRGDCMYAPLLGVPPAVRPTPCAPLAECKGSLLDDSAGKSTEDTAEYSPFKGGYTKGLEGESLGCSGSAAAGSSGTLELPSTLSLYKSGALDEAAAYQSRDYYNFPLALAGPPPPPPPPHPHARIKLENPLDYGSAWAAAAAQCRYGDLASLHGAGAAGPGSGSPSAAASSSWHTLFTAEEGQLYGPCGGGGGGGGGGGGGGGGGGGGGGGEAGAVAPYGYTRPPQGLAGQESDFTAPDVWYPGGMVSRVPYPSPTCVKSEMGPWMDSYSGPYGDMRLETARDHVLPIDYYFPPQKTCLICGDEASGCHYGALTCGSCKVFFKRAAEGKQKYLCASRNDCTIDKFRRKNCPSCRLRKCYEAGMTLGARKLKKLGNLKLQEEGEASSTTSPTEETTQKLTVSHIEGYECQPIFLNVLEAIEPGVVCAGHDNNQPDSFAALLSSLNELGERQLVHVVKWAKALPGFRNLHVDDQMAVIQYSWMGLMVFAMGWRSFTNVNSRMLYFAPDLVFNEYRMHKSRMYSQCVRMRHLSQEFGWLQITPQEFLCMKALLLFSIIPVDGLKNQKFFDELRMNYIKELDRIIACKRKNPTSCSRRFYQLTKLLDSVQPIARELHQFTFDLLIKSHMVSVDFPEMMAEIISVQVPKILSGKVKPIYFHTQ

In the case of `COC(=O)c1ccccc1O`, the call in [1], in test [3], in test [4], in test [6] and in test [7] was inactive. For the same compound, the Potency result in test [2], in [5], in [8], in test [9], in test [10] and in test [11] was “inactive” each time. Besides, the Potency entry in test [12] and in test [13] was “inactive” throughout.

On to `Oc1c(Cl)cc(Cl)c(Cl)c1Cl`, for which the compound was classed as inactive in test [1], in test [3], in [4], in test [6] and in test [7]. Further, the Potency result in test [2], in [14], in test [8] and in [13] was “inactive” each time. Besides, the Potency in test [15] was 49 µM (active); in [9] it was 67.1 µM (active).

For `Oc1ccc2ccccc2c1`, the outcome in test [1], in test [3], in test [4], in test [6], in test [7] and in [16] was inactive. In addition, the call in test [17] and in [18] was inactive. Besides, the Potency result in test [2], in test [5], in test [14], in test [15], in test [9] and in [10] was “inactive” in each case. The Potency result in test [11], in test [12] and in [13] was “inactive” in each case.

Regarding `CC#C[C@]1(O)CC[C@H]2[C@@H]3CCC4=CC(=O)CCC4=C3[C@@H](c3ccc(N(C)C)cc3)C[C@@]21C`, the result in [1], in test [3], in test [4], in test [6] and in [7] was inactive. In addition, the Potency result in test [2], in test [5] and in test [14] was “inactive” throughout. Further, the Potency in test [8] is 5.35 µM (active); in [9], 5.96 µM (active) and 30.6 µM (active); in test [10] it was 9.44 µM (active) and 48.6 µM (active).

`S=c1nc[nH]c2nc[nH]c12`: the result in test [1], in test [3], in test [4], in test [6] and in test [7] was inactive. Moreover, the Potency entry in [2], in test [5], in test [8], in [11] and in test [13] was “inactive” throughout. Besides, the Potency in [9] is 23.7 µM (active); in test [10], 53.1 µM (active); in test [12], 5.36 µM (active).

As to `Clc1ccc(Cl)c(Cl)c1Cl`, the call in [1], in [3], in test [4], in test [6] and in test [7] was inactive. The Potency entry in [2], in [14], in [15], in test [8], in [9] and in test [10] was “inactive” each time. In addition, the Potency entry in test [11], in test [12] and in [13] was “inactive” throughout.

For the compound `CCCCC(CC)COC(=O)CCCCCCCC(=O)OCC(CC)CCCC` (configuration not stated), the result in test [1], in [3], in test [4], in test [6] and in [7] was inactive. Further, the Potency result in [2], in test [5], in test [14], in test [15], in [8] and in [9] was “inactive” in each case. In addition, the Potency result in test [10], in test [11], in test [12] and in test [13] was “inactive” in each case.

Turning to `CCOC(=O)/C=C\C(=O)OCC`, the result in [1], in [3], in [4], in [6] and in test [7] was inactive. Further, the Potency result in test [2], in test [14], in test [15], in [9], in [10] and in test [11] was “inactive” in each case. The Potency result in test [12] and in [13] was “inactive” in each case.

As to `Cc1ccc(C(=O)O)o1`, the result in test [1], in test [3], in test [4], in test [6] and in test [7] was inactive. The Potency entry in test [2], in test [5], in test [14], in test [15], in test [9] and in test [10] was “inactive” in each case. Besides, the Potency result in [11], in [12] and in test [13] was “inactive” each time.

As for `C=C(C)C(=O)OCCCCCCCCCCCC`, the result in [1], in test [3], in test [4], in [6] and in [7] was inactive. Also, the Potency entry in test [2], in test [5], in test [14], in [15], in [9] and in [10] was “inactive” throughout. Besides, the Potency entry in [11], in test [12] and in test [13] was “inactive” each time.

On to `COC(=O)c1ccc(C(=O)OC)cc1`, for which the compound was called inactive in test [1], in [3], in [4], in test [6] and in [7]. The Potency result in [2], in test [5], in [8], in test [9], in test [10] and in test [11] was “inactive” each time. The Potency entry in test [12] and in test [13] was “inactive” each time.

Consider `C=C1C2CCC(C2)C1(C)C` (configuration not stated), for which the compound was classed as inactive in test [1], in [3], in test [4], in test [6] and in test [7]. Moreover, the Potency entry in test [2], in [5], in test [14], in test [15], in test [8] and in test [9] was “inactive” in each case. Moreover, the Potency entry in test [10], in [12] and in [13] was “inactive” in each case.
